Source: PubChem (Broad Institute)
This excerpt belongs to a sample that is enriched for hits.
MITF inh – inhibitors of MITF, primary screen, MITF inhibitor project, cell-based, luminescence; TRPM1 promoter luciferase, 24 h; AID 2240, 2010; inhibition, % (no concentration beside the values); actives 0.28% (n = 37,000); in the data active = inhibition above about 85%;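 note: human melanocyte line stably carrying TRPM1 promoter luciferase reporter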
YB-1 expr inh – inhibitors of YB-1 gene expression, primary screen, cell-based, fluorescence. U2OS, qRT-PCR YB-1 vs CDIP delta delta Cp, 16 h; active compounds read high; zero = DMSO, each unit about twofold. delta delta Cp (YB-1 minus CDIP) (test concentration not listed). actives 0.37% (n = 30,000);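 active = delta delta Cp rounded down to an integer at or above 3, about 3 SD of DMSO wells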;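 note: higher means less YB-1 transcript or more CDIP transcript relative to DMSO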
Hedgehog inh – Hedgehog pathway signaling inhibitors, primary screen, luminescence, Shh-LIGHT2 cells, Gli-luciferase; Shh-LIGHT2 Gli-luciferase reporter, 30 h; inhibition, % (test concentration not listed); actives 2.1% (n = 22,000);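 active = mean inhibition across valid replicates above about 65%, limit read from the data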;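 note: pathway switched on by Shh-conditioned medium diluted 1 in 25 in low serum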
BJeLR viab HTS – BJeLR cell viability loss, primary screen, luminescence, CellTiterGlo ATP | viability loss activity score, % (concentration not given with the values) | actives 0.64% (n = 30,000) | BJeLR fibroblasts viability, 48 h; HRASV12, hTERT and SV40 LT/ST transformed; in the data active = viability loss activity score above about 50%;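 note: higher score means fewer live cells and less ATP luminescence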
An asterisk follows results filed as active; ? = inconclusive; . = no result shown; ! = a repeat was not active.

SMILES | MITF inh | YB-1 expr inh | Hedgehog inh | BJeLR viab HTS
CN(CC(=O)N1CCc2ccccc21)S(=O)(=O)c1ccc2nc(-c3ccccc3)[nH]c2c1 | . | . | . | -2
N/C(=N/c1nc2ccccc2o1)NC(=O)c1ccccc1NC(=O)c1ccccc1 | . | . | . | 1
Cc1c(C(=O)NCc2ccccc2)oc2c1C(=O)CCC2 | . | . | . | 1
C[C@H](CO)N1C[C@H](C)[C@H](CN(C)Cc2ccc(Oc3ccccc3)cc2)Oc2ccc(NC(=O)CCC(F)(F)F)cc2C1=O | 3 | -0.35 | -7 | -4
C[C@H](CO)N1C[C@H](C)[C@H](CN(C)S(=O)(=O)c2cccs2)Oc2ncc(C#Cc3ccc(F)cc3)cc2C1=O | . | 0.011 | . | .
CCC(C)CC(C)/C=C\C1OC2=C(C(=O)OC2(C)O)C(O)C1O (stereo unspecified) | ? | 0.94 | ? | 104*
C[C@@H]1CN([C@@H](C)CO)C(=O)c2cc(NC(=O)C3CC3)ccc2O[C@H]1CN(C)C(=O)NC1CCCCC1 | 1 | 21* | -14 | -6
C[C@H](CO)N1C[C@H](C)[C@H](CN(C)S(=O)(=O)c2ccc(Cl)cc2)Oc2c(NS(=O)(=O)c3cccs3)cccc2C1=O | 12 | 0.081 | 77* | 1
COc1ccc(Cl)cc1NC(=O)CCCN1C(=O)c2ccccc2C1=O | -14 | . | . | .
Cc1oc2c(c1C(=O)NCc1ccccc1)C(=O)c1ccccc1C2=O | 58 | 0.24 | 93* | 18
CC1(C)CC[C@]2(C(=O)O)CC[C@]3(C)C(=CCC4[C@@]5(C)CC[C@H](O[C@@H]6O[C@H](CO)[C@@H](O)[C@H](O)[C@H]6O)C(C)(C)C5CC[C@]43C)[C@@H]2C1 (stereo partly specified) | 45 | -0.53 | 89* | 1
CC(=O)Oc1ccc2c(c1)CCC1C2CC[C@@]2(C)C1CC[C@@H]2OC(C)=O (stereo partly specified) | -8 | -0.12 | 67* | 3
CCOc1ccc(C(=O)Nc2ccc(NC(=O)c3ccccc3)c(C)c2)cc1Br | -2 | -0.28 | 96* | 4
C[C@@H]1CN([C@H](C)CO)C(=O)c2cc(NC(=O)NC3CCCCC3)ccc2O[C@@H]1CN(C)Cc1ccc(Oc2ccccc2)cc1 | 11 | 0.27 | 91* | 1
CC(C)NC(=O)Nc1cccc2c1O[C@H](CN(C)C(=O)Nc1ccc(F)cc1)[C@@H](C)CN([C@H](C)CO)C2=O | -7 | 0.36 | 20 | 0
CC(=O)OCC1=C[C@@H](O)[C@@H]2C=CO[C@@H](OC3OC(CO)C(O)C(O)C3O)[C@H]12 (stereo partly specified) | -17 | 2.3 | -2 | -2
N#Cc1cc2c(OCC(O)CN3CCN(C(c4ccccc4)c4ccccc4)CC3)cccc2[nH]1 (stereo unspecified) | 99* | -0.7 | 103* | 1
CCOC(=O)c1ccc(N=Cc2c(O)[nH]c(=O)[nH]c2=O)cc1 | . | . | . | 3
C[C@H]1CN([C@@H](C)CO)C(=O)c2cccc(NC(=O)Nc3ccccc3)c2O[C@@H]1CN(C)Cc1ccc(C(F)(F)F)cc1 | 41 | -0.29 | 5 | -3
C[C@@H]1CN([C@@H](C)CO)C(=O)c2cc(NC(=O)Nc3ccc(C(F)(F)F)cc3)ccc2O[C@@H]1CN(C)Cc1ccc(C(F)(F)F)cc1 | 101* | -0.32 | 18 | 5
O=C(Nc1ccccc1)C1CCCCC1 | -4 | 0.00093 | . | -4
O=S(=O)(NCCNC/C=C/c1ccc(Br)cc1)c1cccc2cnccc12 | 26 | -0.024 | 81* | 4
CC(C)NC(=O)N(C)C[C@@H]1Oc2ccc(NS(C)(=O)=O)cc2C(=O)N([C@H](C)CO)C[C@@H]1C | 3 | -0.32 | . | 1
N#C/C(=C(\O)c1ccc(C(=O)c2ccccc2)cc1)c1nc2ccccc2s1 | 31 | 0.0008 | 96* | 3
Nc1nc2ccc(OC(F)(F)F)cc2s1 | -44 | 0.014 | 68*! | -5
SMILES | MITF inh | YB-1 expr inh | Hedgehog inh | BJeLR viab HTS
C=C1C(=O)O[C@H]2[C@H]1[C@@H](OC(=O)/C(C)=C/C)C(OC(C)=O)/C(C(=O)OC)=C\CC[C@@]1(C)O[C@H]21 (stereo partly specified) | 45 | -0.27 | -313 | 61*
COc1ccc(-c2cc(C(F)(F)F)c(C#N)c(SCCCn3c(=O)[nH]c4ccccc43)n2)cc1 | . | . | . | -2
C=C1C(=O)O[C@H]2[C@H]1C[C@H](OC(=O)/C(C)=C\C)/C(C)=C\CC[C@@]1(C)O[C@@H]21 | 33 | -0.29 | 5 | 21
CCn1c2c(c3cc(OCc4ccccc4)ccc31)CCCC2=O | -25 | 0.28 | 77* | 4
S=c1nccc(-c2ccc3c(c2)CCO3)[nH]1 | -38 | 0.37 | -20 | -2
O=c1[nH]c2ncccc2c(=O)n1Cc1ccccc1 | . | . | . | -6
Clc1ccc(COC(Cn2ccnc2)c2ccc(Cl)cc2Cl)c(Cl)c1 (stereo unspecified) | 11 | -0.024 | 65*! | 2
C[C@H](CO)N1C[C@H](C)[C@H](CN(C)Cc2ccccc2)Oc2c(NS(=O)(=O)c3cn(C)cn3)cccc2C1=O | 1 | -0.18 | 38 | 4
C[C@H](CO)N1C[C@H](C)[C@H](CN(C)S(=O)(=O)c2ccc(F)cc2)Oc2c(NC(=O)Nc3ccc4c(c3)OCO4)cccc2C1=O | -11 | -0.38 | 92* | 1
CC1(C)CCc2cc(-c3ccnc(=S)[nH]3)ccc2O1 | 32 | -0.52 | 66* | -4
O=C1N=C(c2cccc(O)c2)c2ccccc2Nc2ccccc21 | 10 | -0.026 | 86* | -4
CC(C)S(=O)(=O)c1csc(NC(=O)N2CCCCC2)c1Cl | 0 | 0.093 | -29 | 2
C[C@]12CCC3c4ccc(O)cc4CCC3C1CC[C@@H]2O (stereo partly specified) | 8 | 0.37 | 74* | -4
C[C@@H]1CN([C@H](C)CO)C(=O)Cc2cc(NS(=O)(=O)c3cn(C)cn3)ccc2O[C@@H]1CN(C)S(C)(=O)=O | -9 | 0.31 | 21 | .
N#Cc1c(N)[nH]c(=S)c(C(N)=O)c1-c1cccc(Br)c1 | 5 | -0.27 | 106* | 8
CSc1nnc(CNC(=O)OC(C)(C)C)n1C | . | . | . | -3
C[C@@H]1CN([C@H](C)CO)C(=O)Cc2cc(NC(=O)CCC(F)(F)F)ccc2O[C@@H]1CN(C)S(=O)(=O)c1cccs1 | 13 | -0.39 | -10 | .
COc1ccc(S(=O)(=O)Nc2cccc3c2O[C@H](CN(C)Cc2ccccc2)[C@H](C)CN([C@H](C)CO)C3=O)cc1 | -17 | -0.26 | -23 | -1
CCC(Sc1nc(C)cc(=O)[nH]1)C(=O)Nc1ccccc1C#N (stereo unspecified) | 11 | . | . | .
Cc1noc(C)c1S(=O)(=O)N(C)C[C@@H]1Oc2ccc(NC(=O)C3CC3)cc2CC(=O)N([C@H](C)CO)C[C@@H]1C | -11 | -0.17 | 70* | .
